Screening data (PubChem BioAssay)
The list is not random: actives were taken first. Their share in the collection is about 11%.
USP28 block – inhibitors of human USP28 deubiquitinase; inhibition, % at 25 µM; 47,000 compounds, 3% hits; purified USP28, Ub-rhodamine cleavage fluorescence, 30 min; Q96RU2; AID 1645857
USP30 inh – human USP30 deubiquitinase inhibition | inhibition, % at 25 µM | purified USP30, Ub-rhodamine cleavage fluorescence | 47,000 compounds, 5.3% hits | Q70CQ3 | AID 1645860
Target sequence (Q70CQ3 whole entry, looked up): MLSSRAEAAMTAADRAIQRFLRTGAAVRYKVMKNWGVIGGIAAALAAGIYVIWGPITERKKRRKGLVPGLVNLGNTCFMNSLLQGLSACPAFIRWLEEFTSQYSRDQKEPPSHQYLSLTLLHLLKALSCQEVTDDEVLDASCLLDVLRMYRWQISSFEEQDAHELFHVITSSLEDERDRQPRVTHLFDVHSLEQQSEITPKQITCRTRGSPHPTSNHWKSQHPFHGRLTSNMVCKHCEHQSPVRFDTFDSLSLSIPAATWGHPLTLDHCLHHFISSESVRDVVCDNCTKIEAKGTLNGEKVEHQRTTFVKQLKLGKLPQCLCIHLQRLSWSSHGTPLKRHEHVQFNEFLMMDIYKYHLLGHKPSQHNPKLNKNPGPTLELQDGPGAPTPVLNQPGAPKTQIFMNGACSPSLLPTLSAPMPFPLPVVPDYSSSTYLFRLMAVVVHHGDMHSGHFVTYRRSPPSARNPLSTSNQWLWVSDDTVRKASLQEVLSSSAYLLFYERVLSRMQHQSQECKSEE
USP17 block – human USP17-like deubiquitinase inhibition. A8MUK1. purified USP17, Ub-rhodamine cleavage fluorescence, 3 h. inhibition, % at 50 µM. 47,000 compounds, 6.5% hits. AID 1645855
Numbers without * were called inactive; i = inactive; · = no result shown. Cut-off read from the data, not from the text of the source: active = inhibition above about 30%; inactive = the rest.

SMILES	USP28 block	USP30 inh	USP17 block
CCN(CC)c1ccc(NC(=O)C2=CCN(S(=O)(=O)c3ccc(F)cc3)CC2)c(C)c1	35.4*	14.2	-3.6
Cn1c(CCNC(=O)Cc2ccc(F)cc2)nc2cccnc21	-161.1	i	-139.3
Cc1ccc(C)c(NC(=O)CCc2c(C)nn(-c3cc(N4CCCC4)ncn3)c2C)c1	11.8	28.5	21.9
CCn1cc(S(=O)(=O)Nc2ncn(Cc3ccccc3C)n2)cn1	-14.7	-5.4	-33.4
Cc1ccccc1CNC(=O)c1cccc(N2C(=O)C(C)(C)CS2(=O)=O)c1	-7.7	-22.7	-43.1
COc1ccc(N(C(=O)CCCC(=O)Nc2ccccn2)C(C(=O)NC2CCCCC2)c2ccc(Cl)cc2)cc1 (configuration not stated)	13.0	37.4*	32.9*
CCCCNc1nc2ccncc2n(Cc2ccccc2)c1=O	·	·	29.6
Cc1c(C(C)OC(=O)c2ccc(F)cc2)sc2ncnn12 (configuration not stated)	28.9	32.0*	16.8
CC1CCC2(CC1)NC(=O)N(CC(=O)N(c1ccccc1)C(C)C)C2=O (configuration not stated)	-3.8	11.9	7.3
CC1=C[C@H]2[C@H](C(C)C)CC[C@@](C)(O)[C@H]2CC1=O	-5.8	-6.2	-7.3
CCOc1ccsc1NC(=O)Nc1cccc(C(F)(F)F)c1	-54.3	-176.5	-35.3
Cc1cc(-c2cnc(C)nc2C2CCN(C(=O)c3sc(C)nc3C)CC2)on1	-1.5	-0.3	-0.1
Cn1ncc2c(Nc3ccc(Cl)cc3)nc(NCCc3ccccc3)nc21	5.6	41.5*	36.5*
CCc1ccccc1NC(=O)CC[C@@H]1NC(=O)N(Cc2ccc(OC)cc2)C1=O	10.8	22.6	16.6
CCCc1cc(C2CCCN2C(=O)c2cc(C3CCCCC3)no2)no1 (configuration not stated)	7.0	20.1	2.7
CCn1c(Cn2cccn2)nc2cc(NC(=O)CC(C)C)ccc21	18.0	19.9	5.7
COC(=O)c1cn(CC(=O)N2CCCc3ccccc32)c2ccccc12	11.9	17.4	40.7*
CC(=O)O[C@@H]1OC(=O)[C@](C)(C(C)=O)[C@@H]1C	11.4	32.9*	39.4*
Cc1ccn2cc(-c3ccc(NC(=O)C(C)Oc4ccccc4)cc3)nc2n1 (configuration not stated)	-5.8	-0.6	-6.0
O=C(Nc1ccccc1F)NC1CCCc2ccccc21 (configuration not stated)	0.5	39.9*	2.6
O=c1c(Cc2ccccc2)coc2ccccc12	49.9*	24.3	12.5
Cc1ccc(S(=O)(=O)N2CCCC2c2nc(C)c3c(n2)N(C)C(=O)CC3)cc1F (configuration not stated)	-8.1	-1.2	-5.9
O=C(c1ccco1)N1CCN(C(c2cccc(F)c2)c2sc3ncnn3c2O)CC1 (configuration not stated)	1.0	0.4	-0.1
Cc1ncsc1CN1CCC(c2nccnc2-c2ncc[nH]2)CC1	4.2	-4.2	0.0
COc1ccc(CCC(=O)Nc2nnc(C3CC(=O)N(c4ccccc4C)C3)s2)cc1 (configuration not stated)	10.8	14.5	5.5
SMILES	USP28 block	USP30 inh	USP17 block
Cc1ccc2c(c1)OCC(=O)N2Cc1nc(-c2ccc(F)cc2)no1	-12.1	-47.8	-35.9
CCN(C=C1NC(=O)c2ccccc2N1)CC(=O)Nc1ccc(Cl)c(C(F)(F)F)c1	7.8	-109.9	-0.5
Cc1cncc(C(=O)N2CCOC(CCc3ccnc(N)c3)C2)c1 (configuration not stated)	-10.9	-31.3	-21.0
O=C(c1ccccn1)N1CCC(c2cc(=O)n3[nH]ccc3n2)CC1	8.9	15.6	1.1
COc1ccc(C(=O)N(C)CCc2noc(-c3ccc(Cl)cc3)n2)cc1	-3.5	0.7	-4.7
CC1(O)CC(=O)c2c(cc3cc(O)cc(O)c3c2O)C1 (configuration not stated)	67.8*	-20.8	77.2*
Cc1ccc(NC(=O)N2C[C@@H]3c4nccn4-c4ccccc4[C@@H]3C2)cc1	-18.0	0.3	-14.6
Cc1cn2nnc(C(=O)Nc3ccc(OC(F)(F)F)cc3)c2c(=O)[nH]1	26.3	53.7*	50.6*
CC1CCN(c2nc3c(c(=O)[nH]2)CCN(CC2CCCCC2)C3)CC1	9.5	19.2	12.3
Cc1cc(C)n(CC(=O)NCc2ccc(F)cc2)c1-c1nc(C(C)C)no1	1.7	14.5	0.0
O=C(NCc1ccc2c(c1)OCO2)c1nc(-c2ccccc2)n(-c2ccccc2)n1	6.3	55.0*	17.7
CO[C@H]1/C=C/[C@@](C)(O)/C=C/C(=O)O[C@H](C)C(C)C(O)C/C=C/1C (some centres not stated)	2.2	-4.4	-0.4
Cc1nc(-c2ccccn2)sc1C(=O)Nc1ccc(C#N)cc1	11.7	54.3*	8.3
